# Laboratory results: PubChem BioAssay AID624417 (National Center for Advancing Translational Sciences (NCATS), 2012)
# The campaign covered roughly 410,000 compounds. About 6,400 (1.6%) were called active. A call without a number means that no potency is given here. About 20% were inconclusive and are not listed. Calls come from the whole dose curve; as a rule, active = well fitted inhibition curve with a large enough effect; inconclusive = small, poorly fitted or top-dose-only effect; inactive = no such curve, though single readings can be large or run the other way. Only a selection was taken, and actives are over-represented in it overall.
# Target: Glucagon-like peptide 1 receptor (Homo sapiens) (UniProt P43220)
# Assay: qHTS of GLP-1 Receptor Inverse Agonists (Inhibition Mode); note: nearly all actives have a fitted effect of over 55% in size
# Settings: HEK293 GLP-1R CRE-luciferase, luminescence, 24 h, GLP-1R form is constitutively active; series mostly up to 38.3 µM
# Outline: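 Readout was luciferase luminescence, measured 12 min after detection reagent at room temperature. Beforehand, GLP-1R reporter HEK293 cells had sat 12 h, then received compounds for 24 hr at 37 deg C.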
# Potency is the fitted concentration of half-maximal effect.
# Sequence of Glucagon-like peptide 1 receptor (Homo sapiens) (P43220 whole entry, looked up): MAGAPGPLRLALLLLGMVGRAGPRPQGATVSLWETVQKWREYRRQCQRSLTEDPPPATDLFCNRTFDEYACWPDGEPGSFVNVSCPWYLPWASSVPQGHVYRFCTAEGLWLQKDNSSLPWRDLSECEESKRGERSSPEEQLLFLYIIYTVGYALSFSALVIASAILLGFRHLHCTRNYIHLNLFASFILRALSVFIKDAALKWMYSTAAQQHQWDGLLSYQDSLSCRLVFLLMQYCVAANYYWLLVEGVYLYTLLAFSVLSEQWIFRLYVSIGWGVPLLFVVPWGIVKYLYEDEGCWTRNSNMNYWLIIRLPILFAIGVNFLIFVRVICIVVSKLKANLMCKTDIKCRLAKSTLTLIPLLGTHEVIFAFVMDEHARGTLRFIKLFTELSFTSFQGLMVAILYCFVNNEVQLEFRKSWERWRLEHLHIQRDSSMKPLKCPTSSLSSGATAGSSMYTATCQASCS
row,Structure (SMILES),Potency
1,CCCCn1nnnc1C1(C)CCC(=O)N1Cc1ccc(OC)c(OC)c1 (stereo not drawn),inactive
2,NC(=O)CSc1nnc(-c2cccc(S(=O)(=O)N3CCOCC3)c2)o1,inactive
3,COc1cccc(CNc2nc3cc(-c4csc5ccccc45)sc3c(=O)n2C)c1,inactive
4,CC(Sc1ccc(S(=O)(=O)N2CCN(C)CC2)cn1)C(=O)NC1CCCC(C)C1C (stereo not drawn),inactive
5,CCCNC(=O)C1(C)CCCN(C(=O)c2cccc(OC(C)=O)c2C)C1 (stereo not drawn),inactive
6,Cc1cc(C(=O)NNC(=O)c2ccccc2O)c(C)o1,inactive
7,Cc1cccc(S(=O)(=O)N(C)C[C@@H]2OCc3cnnn3CCCC(=O)N([C@H](C)CO)C[C@@H]2C)c1,inactive
8,CN(C(=O)c1cccc(OC2CCN(S(=O)(=O)N(C)C)CC2)c1)C1CCOC1 (stereo not drawn),inactive
9,Cc1cc(Cl)ccc1OCCCC(=O)Nc1cccc(-n2cnnn2)c1,10 µM (active)
10,COCCNC(=O)C1(C)CCCN(Cc2cccc(F)c2)C1 (stereo not drawn),inactive
11,COC(=O)CNC(=O)c1cc(-c2ccncc2)nc2ccccc12,inactive
12,O=S(=O)(c1cccc(C(F)(F)F)c1)N1CCN(c2cnccn2)CC1,inactive
13,CCNC(=O)CCc1nc(-c2ccc(C(C)(C)C)cc2)no1,7.94 µM (active)
14,COc1ccc(CN2CCC(C)(Oc3cccc(F)c3)C2)c2ccccc12 (stereo not drawn),11.2 µM (active)
15,Cc1ccc(S(=O)(=O)N2CCN(c3ccccc3)CC2)cc1C,inactive
16,Cc1ccc(OCc2nnc(SC3CCc4ccccc4C3=O)n2C)cc1 (stereo not drawn),7.08 µM (active)
17,Cc1csc(=O)n1CCC(=O)OCC(=O)Nc1ccc(N2CCOCC2)cc1,inactive
18,Oc1ccccc1-c1nc2ccc(Cl)cn2c1Nc1ccc2c(c1)OCCO2,inactive
19,COc1ccccc1C(CNC(=O)c1ccc(C)c(S(=O)(=O)N2CCCCC2)c1)N(C)C (stereo not drawn),inactive
20,CC(=O)c1ccc(NC(=O)CCc2nc(-c3ccc(C)cc3)no2)cc1,inactive
21,COc1ccc(-c2nn(-c3ccccc3)cc2/C=C\C(=O)Nc2ccc(C(=O)O)cc2)cc1,inactive
22,COc1cc(C=NC2CCCCC2)ccc1O,inactive
23,CCN1CCCC1CNC(=O)c1ccc2c(c1)NC(=O)/C(=C\c1ccccc1F)S2 (stereo not drawn),11.2 µM (active)
24,Cc1ccc(-c2noc(CCC(=O)Nc3ccccc3N3CCN(C)CC3)n2)cc1,11.2 µM (active)

row,Structure (SMILES),Potency
1,C=CC[C@@H](CC(=O)N[C@H](CO)Cc1ccccc1)C(=O)N[C@H](C)COC(=O)[C@@H](CC=C)Cc1ccc(F)cc1,inactive
2,COc1ccc(C(O)C(O)(C(=O)OC(C)C)c2ccc(C)cc2)cc1 (stereo not drawn),inactive
3,CCOCCCNCc1ccc(OCc2ccc(F)cc2)c(OC)c1,1.12 µM (active)
4,CCCc1nc(NCc2ccc3c(c2)OCO3)c2nnn(Cc3ccccc3Cl)c2n1,inactive
5,O=C1NC[C@H](CCCCN2CCN(CCc3ccccc3)C(=O)C2=O)N(CC2CCCCC2)C1=O,inactive
6,Oc1ccc(-c2nc3ccc(Cl)cn3c2Nc2ccc3c(c2)OCO3)cc1,inactive
7,Cc1cc2nc(NC(=O)c3ccc(S(=O)(=O)N4CCOCC4)cc3)sc2cc1C,inactive
8,CCN(CC(=O)Nc1ccc(NC(C)=O)cc1)C(=O)C1CC(=O)N(c2ccc3c(c2)OCCO3)C1 (stereo not drawn),inactive
9,Cc1ccc(S(=O)(=O)N[C@H]2CCC[C@@H]2O)cc1,inactive
10,Fc1cccc(Cc2noc(CN3CCN(c4cnccn4)CC3)n2)c1,inactive
11,Cc1ccc(Oc2nc(-c3ccccn3)nc3ccccc23)cc1,5.01 µM (active)
12,COC(=O)[C@]12CCCCC=C1N(Cc1ccco1)C(=O)[C@H](CC(=O)NCC1CCCCC1)C2,inactive
13,Cc1ccc(-c2nc3c(C)cc(Br)cn3c2Cc2ccccc2)cc1,inactive
14,CCc1ccc(OCC(=O)NCC(c2ccc(Cl)cc2)N2CCCCC2)cc1 (stereo not drawn),8.91 µM (active)
15,COc1ccc(NC(=O)c2cc(-c3ccc(C)o3)nc3ccccc23)cc1,inactive
16,Cc1cc(Cl)ccc1OCCCC(=O)NCc1ccccn1,inactive
17,CC(=O)N1CCC(C(=O)OCc2ccc(Cl)cc2)(c2ccccc2)CC1,10 µM (active)
18,CN(Cc1ccccc1F)C(=O)C(Cc1ccccc1)NC(=O)c1ccccc1 (stereo not drawn),11.2 µM (active)
19,COc1ccc(CN2C(=O)C(CC(=O)NCc3cccc4ccccc34)CC(C(=O)N3CCOCC3)=C2C)cc1 (stereo not drawn),inactive
20,CCOC(=O)C1(C)CCCN(C(=O)c2cccc(Cl)c2)C1 (stereo not drawn),inactive
21,c1ccc(Cc2c(-c3ccco3)nc3c4ccccc4ccn23)cc1,inactive
22,CCCNC(=O)c1cc2c(c(-c3cccc(-c4ccc(C#N)cc4)c3)n1)[C@@H](CCO)N(C(=O)CC)C2,inactive
23,Cc1cc(C)n2c(NCc3ccccc3)c(CC(C)C)nc2n1,inactive
24,O=C(Nc1ccccc1)c1ccccc1Br,inactive

row,Structure (SMILES),Potency
1,CCCNC(=O)C1(C)CCN(C(=O)c2ccccc2OC(F)(F)F)C1 (stereo not drawn),inactive
2,CC1=C(C(=O)N2CCOCC2)CC(CC(=O)NCc2cccs2)C(=O)N1CCCN1CCCC1=O (stereo not drawn),inactive
3,CCCCCCNC(=O)O[C@]12C[C@@H](C(=O)OC)[C@@H](C(=O)OC)C[C@@]1(O)CN(S(=O)(=O)c1ccc(C)cc1)C2,inactive
4,CC1CN(c2nc(Nc3ccccc3)nc(N)c2[N+](=O)[O-])CC(C)O1 (stereo not drawn),inactive
5,CC1=C(C(=O)N2CCOCC2)CC(CC(=O)NCCN2CCOCC2)C(=O)N1CCC1=CCCCC1 (stereo not drawn),inactive
6,C[C@H]1CN(c2ccc(Br)cc2)C(=O)[C@@H]1CC(=O)Nc1ccc(Br)cc1,inactive
7,CC1Cc2[nH][nH]c(=O)c2C(C2CC2)O1 (stereo not drawn),inactive
8,COc1ccc(NC(=O)c2sc(=O)n(Cc3ccc(S(=O)(=O)N(C)C)cc3)c2C)cc1,inactive
9,N#Cc1ccc(-c2nc3c(Cl)cc(C(F)(F)F)cn3c2Cc2ccccc2C(F)(F)F)cc1,inactive
10,O=C(COC(=O)CCc1c[nH]c2ccccc12)Nc1cccc(Cl)c1,inactive
11,CC(C)CC1C(=O)N(Cc2cn(Cc3ccco3)nn2)CCS(=O)(=O)N1Cc1ccc(-c2ccc(Cl)c(Cl)c2)cc1 (stereo not drawn),10 µM (active)
12,Cc1ccc(C(=O)NC(=S)NCCN2CCOCC2)cc1,inactive
13,Cc1cccc(C)c1NC(=O)CN1CCN(c2ccc(F)cc2)CC1,inactive
14,CCOc1ccc(NC(=O)CSc2c3c(nc4ccccc24)CCCC3)cc1,inactive
15,CCn1c(C(O)c2cc(OC)ccc2OC)nc2ccccc21 (stereo not drawn),inactive
16,Nc1nc2c(ncn2[C@@H]2O[C@H](CNCc3ccc(OCCCN4CCOCC4)cc3)[C@@H](O)[C@H]2O)c(=O)[nH]1,inactive
17,CCN(CC)CCN(C(=O)c1cccc([N+](=O)[O-])c1)c1nc2ccc(OC)cc2s1,inactive
18,CC1(C(=O)NS(=O)(=O)c2ccc(C#N)cc2)CCN1C(=O)CC1CCCC1 (stereo not drawn),inactive
19,NS(=O)(=O)c1ccc(CCNC(=O)c2ccc(Cl)c(S(=O)(=O)N3CCCCCC3)c2)cc1,inactive
20,CC1(C(=O)NS(=O)(=O)c2cccc(F)c2)CCN1C(=O)Cc1cc(F)ccc1F (stereo not drawn),inactive
21,CNC(=O)C[C@H]1C(=O)N(Cc2ccccc2)C[C@@H]1CSC,inactive
22,CC1(C(=O)Nc2ccc3c(c2)OCCO3)CCN1C(=O)Cc1cc(F)ccc1F (stereo not drawn),inactive
23,COc1cc(C(C)=O)ccc1OC(=O)CN1C(=O)c2ccccc2C1=O,inactive
24,Cc1nc(NC(=O)c2ccc3c(c2)OCCO3)ccc1Br,inactive

row,Structure (SMILES),Potency
1,C[C@H](O)[C@@H]1C(=O)N2CCc3c([nH]c4ccccc34)[C@@H]2C[C@@H]1N(C)C(=O)Nc1ccc(F)cc1,inactive
2,COc1cccc(-c2cc3nc(NCc4ccccc4OC)n(C)c(=O)c3s2)c1,inactive
3,COc1ccccc1N1CCN(CCCCOc2ccc(F)cc2)CC1,12.6 µM (active)
4,CCOc1cccc(-n2nnnc2-c2ccc(OC)cc2)c1,2.51 µM (active)
5,CCOC(=O)CSc1nccc(N(C)C)c1C#N,inactive
6,O=C1c2ccccc2S(=O)(=O)N1Cc1c(F)cccc1Cl,inactive
7,COc1cccc(CN2CCC(C(=O)NC(c3ccc4c(c3)OCO4)c3ccccn3)CC2)c1 (stereo not drawn),inactive
8,COc1ccc(S(=O)(=O)N2CCC(C(=O)NCCC(=O)Nc3ccccc3OC)CC2)cc1,inactive
9,CN1CCN(c2ncc3c(n2)CC(c2ccccc2F)CC3=O)CC1 (stereo not drawn),3.98 µM (active)
10,CC(=O)Nc1cncc(-c2ccccc2CO)n1,inactive
11,CCOc1ccc2[nH]c(=S)sc2c1,inactive
12,CC1(C(=O)O)CCN1C(=O)/C=C/c1ccccc1 (stereo not drawn),inactive
13,CCCCNC(=O)C(=O)c1ccccc1NC(C)=O,inactive
14,CC1(C(=O)NS(=O)(=O)c2cccs2)CCN1C(=O)Cc1ccc(-c2ccccc2)cc1 (stereo not drawn),inactive
15,CCCC(=O)NC(Nc1ccccc1OC)C(Cl)(Cl)Cl (stereo not drawn),inactive
16,Cc1cccc(C(=O)NC(=S)N(C)C2CCCCC2)c1,inactive
17,COC(=O)c1ccc2nc(-c3cccc(Br)c3)c(Cc3ccc(OC)cc3C)n2c1,inactive
18,COc1ccc(-n2nnnc2-c2nc3ccccc3s2)cc1,inactive
19,CCN1CCN(c2ncc3c(n2)CC(c2ccccc2O)CC3=O)CC1 (stereo not drawn),10 µM (active)
20,CCc1cccc(NC(=O)CN(c2ccc(C)c(C)c2)S(=O)(=O)c2ccsc2C(=O)OC)c1,inactive
21,CCOC(=O)c1cc2sccc2n1Cc1ccc(C#N)cc1,inactive
